PubChem BioAssay (NCI)
Where “and” joins values, the source holds several entries; their conditions need not be identical. Equal entries are not always repeated. Compounds without any hit were thinned out: in the full panel of roughly 83,000, 20% have a hit.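 Percent growth is the endpoint: 0 to 100 indicates growth inhibition (40 means 60% inhibition), 0 means no net growth, and negative values indicate cell death.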 Calls of active or inactive are those of the source. How the source made its calls: active means growth percent below 10; inactive means the rest.

System: MDA-MB-468 breast
Experiment: NCI-60 one-dose screen, 48 h (100 = growth as untreated, 0 = no growth, -100 = all killed)
Details: 10 µM unless noted

How did the growth turn out when `CCCCCCCCn1ccc2cc(NC(=O)CN3CCN(c4nc(C)cc(N5CCCCC5)n4)CC3)ccc21` was run?
The growth was 73.2% (inactive).

How did the growth turn out when `N#CC1=C(N)Oc2c(sc3c(F)cccc23)C1c1ccc(F)cc1` (stereo not given) was run?
Its growth is 26.5% (inactive).

Which growth does the source give for `COc1ccc2oc(=O)cc(-c3nc4ccc(N)cc4[nH]3)c2c1` here?
The growth was 83.9% (inactive).

Which growth does the source give for `c1c[nH]c(CNC2CCCCC2)c1` here?
The growth was 141% (inactive).

Which growth does the source give for `CSc1nc2ccccc2cc1/C=[N+](\[O-])c1ccccc1` here?
Its growth is 88% (inactive).

Which growth does the source give for `O=C1Nc2cc(-c3ccc(NS(=O)(=O)c4ccccc4)cc3)ccc2/C1=C/c1ccc[nH]1` here?
Its growth is -7.8% (active).

For `NCC(=O)NC(CC(=O)O)C(=O)O` (stereo not given), which growth is on record?
The growth was 102% (inactive).

Which growth does the source give for `CS(=O)(=O)c1cccc(-c2c(-c3cccc(OS(N)(=O)=O)c3)nc3sccn23)c1` here?
Its growth is 104% (inactive).

`CCCCOc1ccc(S(=O)(=O)N2CCN(c3nc(C)cc(N4CCOCC4)n3)CC2)cc1` was tested. Which growth did it give?
The growth was 34.8% (inactive).

Which growth does the source give for `CCOC(=O)C(=Cc1ccc(C#N)cc1)C(=O)OCC` here?
The growth was 15.6% (inactive).

With `c1ccc2c(Cc3csc4ccccc34)csc2c1` as the compound, how does the growth read?
The growth was 74% (inactive).

Which growth does the source give for `CCOC(=O)/C=C1/SC(=Nc2ccc(C#N)cc2)N(Cc2ccco2)C1=O` here?
Its growth is 27.5% (inactive).

With `COc1ccc(-c2cn(-c3ccc(Cl)cc3)c(SCC(=O)c3ccc([N+](=O)[O-])cc3)n2)cc1` as the compound, how does the growth read?
Its growth is 71.2% (inactive).

How did the growth turn out when `COc1cc(-c2nn(-c3cccc(NC(=O)NCCNC(=O)c4cccc(C(F)(F)F)c4)c3)cc2-c2ccncc2)ccc1Cl` was run?
The growth was 7.11% (active).

`NC(=O)c1c(NC(=O)c2cccs2)sc2c1CCC(=O)C2` was tested. Which growth did it give?
The growth was 65.2% (inactive).

How did the growth turn out when `Cc1nc(Nc2ccccn2)sc1C(=O)/C=C/c1ccc(Br)cc1` was run?
The growth was 27.3% (inactive).

Which growth does the source give for `CCC(=O)Oc1ccc(/C(=C(\C)c2ccccc2)c2ccc(OCCN3CCCCC3)cc2)cc1` here?
Its growth is 70.3% (inactive).

How did the growth turn out when `O=C(Nc1ccccc1O)c1ccc(CNC(=O)c2ccsc2Nc2ccnc(C(F)(F)F)c2)cc1` was run?
Its growth is -17.2% (active).

With `CCCCCCCCc1cc(Cl)c(O)c(Cl)c1` as the compound, how does the growth read?
The growth was 119% (inactive).

`COc1nc2ccc(C)cc2cc1/C=[N+](\[O-])c1ccccc1` was tested. Which growth did it give?
Its growth is 79.3% (inactive).

`CCCCN(CCCC)CCCO` was tested. Which growth did it give?
Its growth is 106% (inactive).

How did the growth turn out when `N#CN1CC[C@H](C(=O)Nc2ncc(-c3ccccc3)s2)C1` was run?
The growth was -49.9% (active).

With `O=C(c1nc2ccccc2[nH]1)C1C(c2ccc(Br)cc2)C2CC3CCCC[C@H]3N2[C@@]12C(=O)Nc1cc(Cl)ccc12` (stereo not given in full) as the compound, how does the growth read?
The growth was 12.5% (inactive).

With `O=C(CSc1nccc(=O)[nH]1)Nc1ccc(-c2nc3ccccc3[nH]2)cc1` as the compound, how does the growth read?
The growth was 118% (inactive).

How did the growth turn out when `CC1CN(CCO)CC(C)O1` (stereo not given) was run?
The growth was 108% (inactive).

How did the growth turn out when `Clc1ccc(-c2nnc(COc3ccc(C4=NNC(c5ccco5)C4)cc3)o2)cc1` (stereo not given) was run?
The growth was 9.43% (active).

Which growth does the source give for `CCN1C(=O)N(CC)C2SC(N/N=C/c3ccccc3F)=NC21` (stereo not given) here?
Its growth is 40.4% (inactive).

`O=C1CC(c2cccc(-c3cccnc3)c2)=Nc2ccc(Br)cc2N1` was tested. Which growth did it give?
The growth was 10.5% (inactive).

For `COc1ccc(S(=O)(=O)NCCNc2nccc(-c3c(-c4cccc(N)c4)nc4sccn34)n2)cc1`, which growth is on record?
Its growth is 88.5% (inactive).

For `COc1ccc(-n2c(=O)c3ccccc3n(Cc3ccc(C(=O)NO)cc3)c2=O)cc1`, which growth is on record?
Its growth is 3.21% (active).

Which growth does the source give for `CS(=O)(=O)c1ncc(-c2ccccc2)cn1` here?
Its growth is 95.6% (inactive).

With `COc1ccc(/C=C2/CCc3cc4ccc(OC)cc4[o+]c32)c(O)c1` as the compound, how does the growth read?
The growth was 97.1% (inactive).

Which growth does the source give for `NC(N)=Nc1ccc(Oc2cccc(NC(N)=Nc3ccc(Br)c(C(F)(F)F)c3)c2)cc1` here?
The growth was 4.68% (active).

For `Cc1cccc(CN(Nc2ccccc2)c2ccccc2)n1`, which growth is on record?
Its growth is 94.9% (inactive).

For `CC1(C)CC[C@]2(C(=O)N3CCOCC3)CC[C@]3(C)C(=CC[C@@H]4[C@@]5(C)CC[C@H](OC(=O)c6cccnc6)C(C)(C)[C@@H]5CC[C@]43C)[C@@H]2C1`, which growth is on record?
Its growth is 45.6% (inactive).

With `COC(=O)c1ccc([N+](=O)[O-])c(C)c1` as the compound, how does the growth read?
Its growth is 102% (inactive).

For `COc1ccc2cc(C(C)C(=O)Nc3ccc(-c4n[nH]c(=S)n4C4CCCCC4)cc3)ccc2c1` (stereo not given), which growth is on record?
The growth was 111% (inactive).

Which growth does the source give for `O=C(O)CCC/C=C\C[C@H]1C=CC(=O)/C1=C/C[C@@H](O)CCc1cccc(C(F)(F)F)c1` here?
The growth was -6.7% (active).

With `Nc1c2ccccc2nc2ccccc12` as the compound, how does the growth read?
Its growth is -45.4% (active) and 2.95% (active) and 23% (inactive).

How did the growth turn out when `CC(C)=NNc1ccccn1` was run?
The growth was 12.9% (inactive).
